This is an account of results in PubChem BioAssay (NCI).

About 79,000 compounds went through this panel and 15% of them were active in at least one assay; those are over-represented in the sample as a whole. Unmarked numbers belong to inactive results. Activity calls are given as the source filed them. No stated cut-off is given here; in the data, active means growth inhibition above about 70%; inactive means the rest.

The nature of assay [1]: NCI Yeast Anticancer Drug Screen. Data for the rad50 strain (AID 155).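 Further: 0% = growth of vehicle-only cultures of the same strain.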 To be noted: S. cerevisiae rad50 strain growth inhibition; at 50.0 µM; stronger effect = higher value. The gist of the method: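 Readout: growth inhibition relative to vehicle-treated cultures. Compound exposure was carried out in a genetically defined yeast strain deficient in DNA damage repair.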
A short description of assay [2]: NCI Yeast Anticancer Drug Screen. Data for the mec2-1 strain (AID 157). To be noted: S. cerevisiae mec2-1 strain, at 50.0 µM, stronger effect = higher value. Put shortly: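 Vehicle-treated cultures served as reference for growth inhibition of compound-exposed mec2-1 yeast.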
The nature of assay [3]: NCI Yeast Anticancer Drug Screen. Data for the sgs1 mgt1 strain (AID 161).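 Further: 0% = growth of cultures given vehicle only.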 The conditions noted are these: S. cerevisiae sgs1 mgt1 strain, at 50.0 µM, stronger effect = higher value. Put shortly: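 Mutant yeast exposed to compound; growth scored against vehicle-only wells.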
The nature of assay [4]: NCI Yeast Anticancer Drug Screen. Data for the bub3 strain (AID 167). To be noted: S. cerevisiae bub3 mutant strain, at 50.0 µM, stronger effect = higher value. The gist of the method:
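Readout: yeast growth inhibition, expressed relative to vehicle-only wells. The test organism is a mutant strain from a panel with lesions in DNA repair or checkpoint genes.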

A short description of assay [5]: NCI Yeast Anticancer Drug Screen. Data for the mlh1 rad18 strain (AID 175). To be noted: S. cerevisiae mlh1 rad18 strain growth inhibition; at 50.0 µM; stronger effect = higher value. Put shortly: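 Vehicle-treated cultures served as the reference for growth inhibition in a yeast strain carrying DNA damage repair alterations exposed to each compound.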
A short description of assay [6]: NCI Yeast Anticancer Drug Screen. Data for the cln2 rad14 strain (AID 165).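 Further: 0% = growth equal to vehicle treated cultures.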 The conditions noted are these: S. cerevisiae cln2 rad14 strain, at 50.0 µM, stronger effect = higher value. The gist of the method: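 Each compound was tested on cln2 rad14 yeast. Inhibition of growth was calculated against vehicle-exposed controls.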

For the compound `CC(C)(C)c1cc(O)c(C(C)(C)C)cc1O`, the growth inhibition was 12.1% in assay [1]; -0.05% in assay [2]; 6.05% in assay [3]; 0.15% in assay [4]; 11.2% in assay [5].
With `c1ccc2c(c1)Sc1ccccc1S2`, the growth inhibition is -6.95% in assay [1]; 6.8% in assay [2]; 22.1% in assay [3]; -3.6% in assay [4]; -18.6% in assay [5].
Turning to `Oc1ccc(O)cc1`, the growth inhibition in assay [1] is 20.6%; in assay [2], 15%; in assay [3], -0.45%; in assay [5], 40.3%.
With `O=c1c2ccccc2c(Br)c(Br)c2ccccc12`, the growth inhibition in assay [1] was 11.4%; in assay [2], -12.4%; in assay [3], 15.6%; in assay [4], 9.15%.
As for `N#CCc1ccc([N+](=O)[O-])cc1`, the growth inhibition is -14.2% in assay [1]; 8.3% in assay [2]; -13.5% in assay [3]; 15.2% in assay [4]; -6.3% in assay [5].
On to `CCCC(=O)c1cc(C)ccc1OC`, for which the growth inhibition is -2.15% in assay [1]; 0.15% in assay [2]; -9.85% in assay [3]; 6.6% in assay [4]; -3.2% in assay [5].
Regarding `COc1cc(C(N)=O)cc(OC)c1OC`, the growth inhibition was 2.9% in assay [1]; -9.5% in assay [2]; -0.35% in assay [3]; 4.95% in assay [4]; -2.65% in assay [5].
`CC1SC(N)=NC1=O` (stereo unspecified): the growth inhibition was 12.8% in assay [1]; -6.7% in assay [2]; 0.25% in assay [3]; -7.5% in assay [4]; 2.55% in assay [5].
The corresponding values for `CCOC(=O)c1[nH]c(C)c(C(=O)O)c1C` are -4.45%, -26.3%, 0.2%, -23.8% and -11.2%.
In the same order, the values of `Oc1ccccc1O` are 11.7%, 6.7%, 8.85%, -1.6% and 8.25%.
`CC(=O)OCCO`: the growth inhibition was 9.6% in assay [1]; 3.5% in assay [2]; -9.65% in assay [3]; -41.8% in assay [4]; 17.6% in assay [5].
With `COC(=O)C(O)c1ccccc1` (stereo unspecified), the growth inhibition in assay [1] is 21.4%; in assay [2] it was 11.3%; in assay [3], 5.55%; in assay [4], 11.1%; in assay [5], 20%.
The corresponding values for `COc1cccc(Sc2ccc([N+](=O)[O-])c3no[n+]([O-])c23)c1` are 81.5% (active), 91.7% (active), 90.2% (active), 88.4% (active) and 83.5% (active).
Turning to `CC1(C)OC(=O)C(c2ccsc2)C(=O)O1`, the growth inhibition in assay [1] is -6.25%; in assay [2], -9.35%; in assay [3], -20.4%; in assay [5], -3.7%.
As for `O=C(O)CNC(=O)c1ccccc1`, the growth inhibition is -46% in assay [1]; -4.45% in assay [2]; -25.6% in assay [3]; -25% in assay [4]; -47.6% in assay [5].
For the compound `CCOC(=O)Nc1cc2c(c(N)n1)N=C(c1ccccc1)CO2`, the growth inhibition in assay [1] is 37.5%; in assay [2], 27.7%; in assay [3], 34%; in assay [4], 14.8%; in assay [5], -21.9%.
As for `Cc1cc(/C=C/c2ccc3cc(N(C)C)ccc3[n+]2C)c(C)n1-c1ccccc1`, the growth inhibition in assay [1] was 87.2% (active); in assay [3] it was 92.8% (active); in assay [6], 93.2% (active); in assay [4], 70.8% (active); in assay [5], 95.8% (active).
In the same order, the values of `O=S(=O)(O)CC(O)CN1CCN(CCO)CC1` (stereo unspecified) are -18.9%, -36.8%, 5.45%, -23.9% and -6.3%.
With `C#CC(C)(O)c1ccc(Cl)cc1` (stereo unspecified), the growth inhibition in assay [1] is 14.4%; in assay [3], 8.7%; in assay [6], -7.35%; in assay [4] it was -26.4%; in assay [5], 2.65%.
For `CCCC(=O)Nc1ccc2c(c1)CN1C(=O)c3ccccc3C1=N2`, the growth inhibition is -11.7% in assay [1], 7.75% in assay [3], 5.15% in assay [6] and -1.65% in assay [4].
Turning to `C=CCc1cc(C(C)=O)cc(OC)c1O`, the growth inhibition in assay [1] was -16.1%; in assay [3], 5.7%; in assay [6], -16.5%; in assay [4], -34.4%; in assay [5], -19.4%.
Consider `COc1cc2c3cc1Oc1c(OC)c(OC)cc4c1C(Cc1ccc(O)c(c1)Oc1ccc(cc1)CC3N(C)CC2)N(C)CC4` (stereo unspecified), for which the growth inhibition in assay [1] is 1.05%; in assay [3], 0.65%; in assay [6] it was 6.9%; in assay [4] it was 8.1%; in assay [5] it was -89.8%.
In the same order, the values of `CCN(CC)C(=O)/C=C(/C)c1ccccc1` are -12.6%, -22.2%, -6.95%, 4.25% and -29.8%.
Take `CC1CCC(C(=O)O)N1` (stereo unspecified): the growth inhibition in assay [1] is 29.6%; in assay [3] it was 1.7%; in assay [6], 4.45%; in assay [4] it was -3.2%; in assay [5], 6.65%.
With `O=C(O)c1cccc([N+](=O)[O-])c1O`, the growth inhibition in assay [1] is -41.4%; in assay [3] it was 8.95%; in assay [6], -0.7%; in assay [4], -0.8%; in assay [5] it was 14.4%.
